The results in this text go back to PubChem BioAssay (EPA / NIEHS).

In test [1] the target is human Serotonin, 5-Hydroxytryptamine Receptor 5A (5HT5A), HTR5A (gene 3361) (UniProt P47898). The experiment in a line: NVS_GPCR_h5HT5A: NovaScreen (NVS) G Protein-Coupled Receptor Assay for human Serotonin, 5-Hydroxytryptamine Receptor 5A (5HT5A) (AID 2283251). In short, it runs like this:
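Cell-free radioligand displacement binding on HEK293-derived membrane protein, 1 h incubation, filter-based scintillation counting. Primary screen in duplicate at 25 uM, actives followed in concentration series; loss of signal fitted versus DMSO.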

Test [2] deals with human Serotonin, 5-Hydroxytryptamine Receptor 6 (5HT6), HTR6 (gene 3362) (UniProt P50406). Put plainly: NVS_GPCR_h5HT6: NovaScreen (NVS) G Protein-Coupled Receptor Assay for human Serotonin, 5-Hydroxytryptamine Receptor 6 (5HT6) (AID 2283253). The procedure, abridged: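 Radioligand binding to 5HT6 in HEK293-derived membranes, cell-free, 1 h after dosing; bound ligand measured by filter-based scintillation counting. Primary screen in duplicate at 25 uM; actives retested in concentration series.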

The target of test [3] is human Serotonin, 5-Hydroxytryptamine Receptor 7 (5HT7), HTR7 (gene 3363) (UniProt P34969). Put plainly: NVS_GPCR_h5HT7: NovaScreen (NVS) G Protein-Coupled Receptor Assay for human Serotonin, 5-Hydroxytryptamine Receptor 7 (5HT7) (AID 2283255).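 Also: hits reduce specific radioligand binding relative to DMSO.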 The procedure, abridged:
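Radioligand displacement on membranes from CHO cells expressing human 5HT7, 1 h incubation, filter-based scintillation counting. Primary screen used a single 25 uM concentration in duplicate; actives were followed up in concentration series.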

Test [4] has as its target human Adrenergic, Alpha 2c Receptor (Adra2C), ADRA2C (gene 152) (UniProt P18825). Put plainly: NVS_GPCR_hAdra2C: NovaScreen (NVS) G Protein-Coupled Receptor Assay for human Adrenergic, Alpha 2c Receptor (Adra2C) (AID 2283259). The procedure, abridged: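 Radioligand binding on Sf9-expressed receptor membranes, 1 h after chemical dosing, filter-based scintillation read-out. Loss of binding fitted positively versus DMSO; primary duplicate screen at 25 uM, actives retested in concentration series.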

Test [5] addresses human Adenosine A1 Receptor (AdoRA1), ADORA1 (gene 134) (UniProt P30542). The experiment in a line: NVS_GPCR_hAdoRA1: NovaScreen (NVS) G Protein-Coupled Receptor Assay for human Adenosine A1 Receptor (AdoRA1) (AID 2283254). In short, it runs like this: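 Hum. cortical membranes + radioligand, cmpd 1 h; filtration, scintillation count. Readout = decrease vs DMSO. Primary 25 uM dup; hits → conc. series.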

Test [6] concerns the target human Adrenergic, Alpha 2A Receptor (Adra2A), ADRA2A (gene 150) (UniProt P08913). Put plainly: NVS_GPCR_hAdra2A: NovaScreen (NVS) G Protein-Coupled Receptor Assay for human Adrenergic, Alpha 2A Receptor (Adra2A) (AID 2283257). The procedure, abridged: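 Radioligand filter-binding was run on HT29-derived membranes, cell-free, read by scintillation counting 1 h after dosing. Primary screening was in duplicate at 25 uM, with concentration series in follow-up. Loss of signal versus DMSO indicates displacement.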

In test [7] the target is human Adrenergic, Beta 1 Receptor (Adrb1), ADRB1 (gene 153) (UniProt P08588). The experiment in a line: NVS_GPCR_hAdrb1: NovaScreen (NVS) G Protein-Coupled Receptor Assay for human Adrenergic, Beta 1 Receptor (Adrb1) (AID 2283258). The procedure, abridged: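 Cell-free radioligand displacement on receptor from human neuroepithelioma cells; 2 h after dosing, filter-based scintillation counting. Primary screen in duplicate at 25 uM, actives retested in concentration series; loss of signal vs DMSO baseline.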

In test [8] the target is Beta-2 adrenergic receptor (Homo sapiens) (UniProt P07550). Put plainly: NVS_GPCR_hAdrb2: NovaScreen (NVS) G Protein-Coupled Receptor Assay for human Adrenergic, Beta 2 Receptor (Adrb2) (AID 2283261). The protocol:
NVS_GPCR_hAdrb2 is a biochemical, single-readout assay that uses extracted gene-proteins from CHO in a cell-free assay. Measurements were taken 1 hour after chemical dosing in a 96-well plate.NVS_GPCR_hAdrb2 is one of one assay component(s) measured or calculated from the NVS_GPCR_hAdrb2 assay. It is designed to make measurements of radioligand binding, a form of binding reporter, as detected with scintillation counting signals by Filter-based radiodetection technology.Data from the assay component NVS_GPCR_hAdrb2 was analyzed into 1 assay endpoint. This assay endpoint, NVS_GPCR_hAdrb2, was analyzed in the positive analysis fitting direction relative to DMSO as the negative control and baseline of activity. […] Furthermore, this assay endpoint can be referred to as a primary readout, because the performed assay has only produced 1 assay endpoint. […]
Binding assays used specific radioligands (tritiated, iodinated) with non-radioactive competitive displacement ligands in agonist or antagonist protocols (as indicated) and various reference compounds and inhibitors to titrate specific binding to receptors and transporters. Most enzyme assays (CYPs, kinases, phosphatases, proteases, HDACs) used recombinant protein and specific substrates (fluorescence mostly, some colorimetric and radioactive) and inhibitors, followed by a biochemical separation of substrate and product. […]

Inconclusive results are not listed. Activity calls are given as the source filed them. The calls were made as follows: active = hit-call score of the fitted dose curve at least 0.9, where 1 is the maximum; inconclusive = response in the unintended direction; inactive = score below 0.9.

human Adrenergic, Alpha 2c Receptor (Adra2C), ADRA2C (gene 152), sequence (P18825 whole entry, looked up): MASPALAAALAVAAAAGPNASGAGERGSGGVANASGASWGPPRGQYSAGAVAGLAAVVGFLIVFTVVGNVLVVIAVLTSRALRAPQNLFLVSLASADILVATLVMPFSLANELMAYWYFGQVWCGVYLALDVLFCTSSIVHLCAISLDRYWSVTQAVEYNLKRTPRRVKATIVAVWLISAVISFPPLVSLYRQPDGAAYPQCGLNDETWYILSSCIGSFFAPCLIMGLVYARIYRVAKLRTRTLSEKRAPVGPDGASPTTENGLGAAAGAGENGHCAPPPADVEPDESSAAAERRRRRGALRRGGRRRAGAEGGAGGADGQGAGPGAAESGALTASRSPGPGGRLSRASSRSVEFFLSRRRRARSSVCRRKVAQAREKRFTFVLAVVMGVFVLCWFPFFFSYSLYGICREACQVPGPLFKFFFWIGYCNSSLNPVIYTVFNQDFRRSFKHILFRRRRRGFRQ
human Serotonin, 5-Hydroxytryptamine Receptor 5A (5HT5A), HTR5A (gene 3361), sequence (P47898 whole entry, looked up): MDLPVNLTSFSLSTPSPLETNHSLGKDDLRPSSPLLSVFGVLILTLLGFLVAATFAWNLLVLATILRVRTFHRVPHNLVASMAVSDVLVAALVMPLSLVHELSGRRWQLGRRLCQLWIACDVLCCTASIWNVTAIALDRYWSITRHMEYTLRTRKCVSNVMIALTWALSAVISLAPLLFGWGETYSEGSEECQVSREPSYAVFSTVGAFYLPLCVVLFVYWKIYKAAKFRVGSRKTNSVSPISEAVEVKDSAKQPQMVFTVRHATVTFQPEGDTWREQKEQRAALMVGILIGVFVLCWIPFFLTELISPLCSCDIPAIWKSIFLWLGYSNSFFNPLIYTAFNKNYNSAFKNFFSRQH
human Serotonin, 5-Hydroxytryptamine Receptor 7 (5HT7), HTR7 (gene 3363), sequence (P34969 whole entry, looked up): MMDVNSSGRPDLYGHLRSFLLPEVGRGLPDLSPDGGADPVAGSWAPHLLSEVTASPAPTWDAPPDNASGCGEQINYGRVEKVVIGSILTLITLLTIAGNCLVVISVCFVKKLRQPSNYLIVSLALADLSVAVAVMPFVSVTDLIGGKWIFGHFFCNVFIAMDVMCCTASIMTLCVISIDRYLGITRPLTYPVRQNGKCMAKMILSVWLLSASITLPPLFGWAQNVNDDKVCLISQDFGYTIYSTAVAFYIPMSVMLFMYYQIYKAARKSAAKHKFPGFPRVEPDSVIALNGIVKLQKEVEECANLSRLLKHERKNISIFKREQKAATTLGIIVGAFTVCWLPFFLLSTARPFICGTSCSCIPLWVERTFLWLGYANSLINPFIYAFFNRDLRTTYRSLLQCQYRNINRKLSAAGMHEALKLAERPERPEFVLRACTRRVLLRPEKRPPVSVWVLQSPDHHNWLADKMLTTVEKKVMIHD
human Serotonin, 5-Hydroxytryptamine Receptor 6 (5HT6), HTR6 (gene 3362), sequence (P50406 whole entry, looked up): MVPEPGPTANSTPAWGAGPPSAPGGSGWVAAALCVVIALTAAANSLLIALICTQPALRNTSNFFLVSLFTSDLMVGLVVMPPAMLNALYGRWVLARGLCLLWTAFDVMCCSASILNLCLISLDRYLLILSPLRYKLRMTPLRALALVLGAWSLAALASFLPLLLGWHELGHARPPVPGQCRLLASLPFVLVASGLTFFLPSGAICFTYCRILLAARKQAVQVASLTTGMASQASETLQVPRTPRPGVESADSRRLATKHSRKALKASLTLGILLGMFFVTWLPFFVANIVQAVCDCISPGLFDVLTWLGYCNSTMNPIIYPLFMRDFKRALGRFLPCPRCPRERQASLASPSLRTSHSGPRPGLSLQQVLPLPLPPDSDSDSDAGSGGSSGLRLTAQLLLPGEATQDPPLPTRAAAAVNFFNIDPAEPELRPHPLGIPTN
human Adenosine A1 Receptor (AdoRA1), ADORA1 (gene 134), sequence (P30542 whole entry, looked up): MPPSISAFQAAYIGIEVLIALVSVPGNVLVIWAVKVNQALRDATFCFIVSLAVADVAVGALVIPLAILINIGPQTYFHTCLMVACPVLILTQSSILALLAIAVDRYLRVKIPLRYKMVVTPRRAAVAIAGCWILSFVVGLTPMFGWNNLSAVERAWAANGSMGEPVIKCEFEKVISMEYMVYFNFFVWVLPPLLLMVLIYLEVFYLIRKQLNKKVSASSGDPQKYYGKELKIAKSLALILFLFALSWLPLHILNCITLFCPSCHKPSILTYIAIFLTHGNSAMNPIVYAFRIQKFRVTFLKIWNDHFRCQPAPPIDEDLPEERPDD
Beta-2 adrenergic receptor (Homo sapiens), sequence (P07550 whole entry, looked up): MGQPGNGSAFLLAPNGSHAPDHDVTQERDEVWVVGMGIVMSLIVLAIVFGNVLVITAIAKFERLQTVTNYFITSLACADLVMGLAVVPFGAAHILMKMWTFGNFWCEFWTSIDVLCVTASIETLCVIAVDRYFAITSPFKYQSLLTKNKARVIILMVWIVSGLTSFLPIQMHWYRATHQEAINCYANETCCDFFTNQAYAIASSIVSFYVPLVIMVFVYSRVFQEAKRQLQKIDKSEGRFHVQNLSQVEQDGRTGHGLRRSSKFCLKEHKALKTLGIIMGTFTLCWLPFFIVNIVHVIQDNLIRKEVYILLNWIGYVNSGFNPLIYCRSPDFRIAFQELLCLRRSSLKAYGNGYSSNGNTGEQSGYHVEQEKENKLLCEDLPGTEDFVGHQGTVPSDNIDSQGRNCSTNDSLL
human Adrenergic, Alpha 2A Receptor (Adra2A), ADRA2A (gene 150), sequence (P08913 whole entry, looked up): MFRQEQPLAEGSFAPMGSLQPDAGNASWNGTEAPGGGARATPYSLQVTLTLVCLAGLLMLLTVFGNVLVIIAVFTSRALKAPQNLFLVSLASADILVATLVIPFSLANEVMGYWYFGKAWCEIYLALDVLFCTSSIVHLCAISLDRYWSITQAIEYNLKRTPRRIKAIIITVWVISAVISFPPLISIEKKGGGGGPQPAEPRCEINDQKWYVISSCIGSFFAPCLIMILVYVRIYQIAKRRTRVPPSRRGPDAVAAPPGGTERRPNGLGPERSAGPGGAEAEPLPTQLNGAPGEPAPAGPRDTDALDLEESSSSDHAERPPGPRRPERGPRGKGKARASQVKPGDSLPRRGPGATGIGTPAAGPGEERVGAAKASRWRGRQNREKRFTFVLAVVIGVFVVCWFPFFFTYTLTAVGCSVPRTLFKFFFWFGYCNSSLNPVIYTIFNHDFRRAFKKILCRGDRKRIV
human Adrenergic, Beta 1 Receptor (Adrb1), ADRB1 (gene 153), sequence (P08588 whole entry, looked up): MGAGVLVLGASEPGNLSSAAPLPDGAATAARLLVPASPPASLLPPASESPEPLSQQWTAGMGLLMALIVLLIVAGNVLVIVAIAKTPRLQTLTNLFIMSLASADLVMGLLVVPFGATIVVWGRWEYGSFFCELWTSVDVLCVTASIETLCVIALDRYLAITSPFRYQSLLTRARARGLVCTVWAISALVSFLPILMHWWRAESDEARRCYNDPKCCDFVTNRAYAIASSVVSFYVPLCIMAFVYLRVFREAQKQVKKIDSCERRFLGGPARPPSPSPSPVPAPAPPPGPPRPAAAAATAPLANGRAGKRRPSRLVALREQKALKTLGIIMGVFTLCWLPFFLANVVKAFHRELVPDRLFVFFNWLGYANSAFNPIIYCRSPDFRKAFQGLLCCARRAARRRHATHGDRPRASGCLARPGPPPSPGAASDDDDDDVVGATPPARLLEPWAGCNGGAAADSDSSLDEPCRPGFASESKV

The AC50 is the concentration at which the activity in the assay is half-maximal. On to `CC/C(=C(\c1ccccc1)c1ccc(OCCN(C)C)cc1)c1ccccc1`, for which the AC50 is 6.95 µM (active) in test [1], 6.32 µM (active) in test [2], 4.89 µM (active) in test [3] and 9.54 µM (active) in test [4].

With `O=C(c1ccc(OCCN2CCCCC2)cc1)c1c(-c2ccc(O)cc2)sc2cc(O)ccc12`, the AC50 in test [1] was 3.5 µM (active); in test [2], 3.57 µM (active); in test [3], 2.27 µM (active); in test [6], 9.52 µM (active); in test [7] it was 10.5 µM (active); in test [4], 2.78 µM (active). Moreover, in test [8], the AC50 was 11.8 µM (active). Also, the outcome in test [5] was inactive.

With `COc1ccc(C(C)=O)cc1`, in test [5], the compound was called inactive.
